Data reported in PubChem BioAssay (NCATS).
Several values for one entry are separate records, joined by “and”; a condition that tells them apart may be missing. Identical values can stand only once. Results filed as inconclusive are left out. A call without a number means that no potency is given here. The source holds several records for some structures; these can differ, active in one and inactive in another. Activity calls are given as the source filed them. Calls come from the whole dose curve; as a rule, active = well fitted inhibition curve with a large enough effect; inconclusive = small, poorly fitted or top-dose-only effect; inactive = flat fitted curve, though single readings scatter.

Assay: P-glycoprotein substrates identified in KB-8-5-11 adenocarcinoma cell line, qHTS therapeutic library screen (AID 1346987); note: nearly all actives have a fitted effect of over 65% in size
Conditions: KB-8-5-11 (P-gp overexpressing) viability, CellTiter-Glo, 72 h; series mostly up to 44.5 µM
Summary of the method: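 Steps: plate 500 KB-8-5-11 cells/well in DMEM + 10% FCS (colchicine removed); pin compounds in dose-response; incubate 72 h, 37 degree C, 5% CO2; add CellTiter-Glo, 5 min; read luminescence.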
Potency is the fitted concentration of half-maximal effect.

Row | SMILES | Potency
1 | O=C(O)c1ccc(O)c2ncc(N3CCOCC3)cc12 | inactive
2 | CC1=C[C@@H]2[C@@H]([C@@H](O)C[C@@]3(C)[C@H]2C[C@@H](C)[C@]3(O)C(=O)CO)[C@@]2(C)Cc3cnn(-c4ccccc4)c3C=C12 | 16.4 µM (active)
3 | C=CC(=O)Nc1cccc(Sc2nc(Nc3ccc(N4CCN(C)CC4)cc3)ncc2Cl)c1 | 23.1 µM (active)
4 | CC1CCN(c2cc(N3CCN(C)CC3)ccc2NC(=O)c2cc(C#N)c[nH]2)CC1 | inactive
5 | Cn1c(=O)c(Oc2ccc(F)cc2F)cc2cnc(NC3CCOCC3)nc21 | inactive
6 | CNC(=O)[C@H](CC1=CN=C2C=CCC=C12)NC(=O)[C@@H](CC(=O)NO)CC(C)C | inactive
7 | C[C@@H](NC(=O)c1ncnc(N)c1Cl)c1ncc(C(=O)Nc2cc(C(F)(F)F)c(Cl)cn2)s1 | inactive
8 | O=C(NC[C@H](O)CO)c1ccncc1Nc1ccc(I)cc1F | inactive
9 | COc1ccc2c(c1)c(C1=C(c3c[nH]c4ccccc34)C(=O)NC1=O)cn2CCCN(C)C | inactive
10 | CN(C)CCOc1cc(-c2cn[nH]c2)ccc1NC(=O)C1COc2ccccc2O1 (centres undefined) | inactive
11 | COc1cc2c(cc1OC)[C@@H]1Cc3ccc(OC)c(OC)c3CN1CC2 | inactive
12 | Oc1ccc(C=Cc2cc(O)cc(O)c2)cc1 | inactive
13 | CO[C@H]1/C=C\O[C@@]2(C)Oc3c(C)c(O)c4c(O)c(c5c(nc6cc(C)ccn65)c4c3C2=O)NC(=O)C(C)=CC=C[C@H](C)[C@H](O)[C@@H](C)[C@@H](O)[C@@H](C)[C@H](OC(C)=O)[C@H]1C | inactive
14 | c1ccc(CNc2nc(N3CCOc4ccccc43)nc3c2CCCC3)cc1 | inactive
15 | Cc1cccc(-c2[nH]c(C(C)(C)C)nc2-c2ccc3c(c2)OCO3)n1 | 10.3 µM (active)
16 | N#CC(c1ccc(Cl)cc1)c1c(Cl)cc(-n2ncc(=O)[nH]c2=O)cc1Cl (centres undefined) | inactive
17 | CNC(=O)c1ccc2c(C(=Nc3cccc(CN(C)C)c3)c3ccccc3)c(O)[nH]c2c1 | inactive
18 | CO[C@@H]1C(N(C)C(=O)c2ccccc2)C[C@H]2O[C@]1(C)n1c3ccccc3c3c4c(c5c6ccccc6n2c5c31)C(=O)NC4=O (some centres undefined) | 7.43 µM (active)
19 | C[C@H]1O[C@@H](n2cc(F)c(=O)[nH]c2=O)[C@H](O)[C@H]1O | 18.7 µM (active)
20 | N#Cc1ccc(Oc2ccc3c(c2)COB3O)cc1 | inactive
21 | CNC(=O)c1c(-c2ccc(F)cc2)oc2cc(N(CCO)S(C)(=O)=O)c(C3CC3)cc12 | inactive
22 | Cc1cc(C(C)Nc2ccccc2)c2nc(N3CCOCC3)cc(=O)n2c1 (centres undefined) | inactive
23 | Cc1nc2c([nH]1)CCN(C(=O)c1ccc(NC(=O)c3ccccc3-c3ccccc3)cc1)c1ccccc1-2 | inactive
24 | Cc1c(C(=O)Nc2ccc(N3C[C@@H](C)O[C@@H](C)C3)nc2)cccc1-c1ccc(OC(F)(F)F)cc1 | inactive
25 | Cc1ccc2c(c1)c1c(n2CCc2ccc(C)nc2)CCN(C)C1 | inactive
26 | CSc1cccc(Nc2ncc3cc(-c4c(Cl)cccc4Cl)c(=O)n(C)c3n2)c1 | inactive and 1.3 µM (active)
27 | CCCCOCCOc1nc(-c2ccc(C(=O)O)c(F)c2)sc1C | inactive
28 | CC1CNc2c(cccc2S(=O)(=O)N[C@@H](CCCN=C(N)N)C(=O)N2CC[C@@H](C)C[C@@H]2C(=O)O)C1 (some centres undefined) | inactive
29 | CC(C)(CO)[C@@H](O)C(=O)NCCC(=O)O | inactive
